Our source for the Inhibition index values is ChEMBL document CHEMBL4303097 (2020).

The full ranking holds about 1,500 compounds; the median of “Inhibition index” is about 0.17, and the highest 2% start at about 1.3. This excerpt belongs to a sample that is enriched for the highest values.

In the assay the test system is SARS-CoV-2. Briefly: Inhibition of cell viability relative to arbidol control (inhibition index > 1 indicates higher activity) measured by fluorescence (OD590nm) in Vero E6 cells infected with SARS-CoV-2 (strain BavPat1) at MOI 0.002 after 72hrs. Type of assay: functional, Chlorocebus sabaeus, Vero C1008.
For the compound `CN(C)CCC(c1ccccc1)c1ccccn1.O=C(O)/C=C\C(=O)O` (stereo not given) [PHENIRAMINE MALEATE], the Inhibition index is 0.01395.

As to `C[C@]12C/C(=C\O)C(=O)C[C@@H]1CC[C@@H]1[C@@H]2CC[C@@]2(C)[C@H]1CC[C@]2(C)O`, the Inhibition index was found to be 1.738.

Regarding `CC1(C)S[C@@H]2[C@H](NC(=O)[C@@H](c3ccccc3)S(=O)(=O)O)C(=O)N2[C@H]1C(=O)O.[Na+].[Na+]`, the Inhibition index came to 0.4594.

Compound `Cc1ccc(C(=O)C(C)CN2CCCCC2)cc1.Cl` (stereo not given) [TOLPERISONE HYDROCHLORIDE] returned an Inhibition index of 1.172.

As for `CC(=O)N[C@@H](CC(=O)O)C(=O)N[C@@H](CCC(=O)O)C(=O)O` [ISOSPAGLUMIC ACID], the Inhibition index came out at 0.8884.

For the compound `C[C@]12CC[C@@H]3c4ccc(O)cc4CC[C@H]3[C@@H]1C[C@@H](O)[C@@H]2O` [ESTRIOL], the Inhibition index was 0.6126.

For `CC(C)=C/C(C)=N/Nc1nncc2ccccc12` [BUDRALAZINE], the Inhibition index was found to be 1.549.

With `CC(COc1ccccc1)NC(C)C(O)c1ccc(O)cc1.Cl` (stereo not given) [ISOXSUPRINE HYDROCHLORIDE], the Inhibition index was -0.02068.

`CCN(CC)CCCC(C)Nc1ccnc2cc(Cl)ccc12.O=P(O)(O)O.O=P(O)(O)O` (stereo not drawn) [CHLOROQUINE PHOSPHATE]: the Inhibition index is listed as 1.351.

`CC(CCc1ccccc1)NCC(O)c1ccc(O)c(C(N)=O)c1.Cl` (stereo not given) [LABETALOL HYDROCHLORIDE]: the Inhibition index was 0.3584.

With `CC(C)NCC(O)COc1cccc2[nH]c3ccccc3c12` (stereo not given) [CARAZOLOL], the Inhibition index was 0.7194.

The compound `CC(=O)OCC(=O)[C@@]1(O)CC[C@H]2[C@@H]3CCC4=CC(=O)CC[C@]4(C)[C@H]3[C@@H](O)C[C@@]21C` [HYDROCORTISONE ACETATE] showed an Inhibition index of 0.145.

In turn, `C[C@@H](O)[C@H]1C(=O)N2C(C(=O)O)=C(SCCNC=N)C[C@H]12` [IMIPENEM ANHYDROUS] came in with an Inhibition index of 0.0698.

In turn, `CO[C@@H]1[C@@H](O[C@@H]2O[C@H](C)[C@@H](O[C@H]3C[C@@](C)(O)[C@@H](O)[C@H](C)O3)[C@H](N(C)C)[C@H]2O)[C@@H](CC=O)C[C@@H](C)[C@@H](O[C@H]2CC[C@H](N(C)C)[C@@H](C)O2)/C=C/C=C/C[C@@H](C)OC(=O)C[C@H]1OC(C)=O` had an Inhibition index of 1.276.

`Nc1ncnc2c1ncn2[C@@H]1O[C@H](COP(=O)(O)O)[C@@H](O)[C@H]1O.O` came in with an Inhibition index of 0.1161.

On to `CN(C)N=Nc1[nH]cnc1C(N)=O`, for which the Inhibition index is listed as -0.0106.

`O=C1CN(/N=C/c2ccc(-c3ccc([N+](=O)[O-])cc3)o2)C(=O)[N-]1.[Na+]` [DANTROLENE SODIUM] showed an Inhibition index of 0.3986.

Take `CNCC(O)c1ccc(O)c(O)c1.Cl` (stereo not given) [RACEPINEPHRINE HYDROCHLORIDE]: the Inhibition index is given as 0.3358.

`CCOc1ccc2ccccc2c1C(=O)N[C@@H]1C(=O)N2[C@@H]1SC(C)(C)[C@@H]2C(=O)[O-].O.[Na+]` [NAFCILLIN SODIUM] showed an Inhibition index of 0.3633.

For the compound `CCc1ccc(C(=O)C(C)CN2CCCCC2)cc1.Cl` (stereo not given), the Inhibition index is given as 1.254.

Consider `Cl.O.O.O=C1CC[C@@]2(O)[C@H]3Cc4ccc(O)c5c4[C@@]2(CCN3CC2CC2)[C@H]1O5`, for which the Inhibition index is given as 0.1496.

For the compound `CCN(CC)CCCC(C)Nc1c2ccc(Cl)cc2nc2ccc(OC)cc12.Cl.Cl.O.O` (stereo not drawn) [QUINACRINE HYDROCHLORIDE], the Inhibition index was -0.1724.

`CC(C)NNC(=O)c1ccncc1.O=P(O)(O)O` [IPRONIAZID PHOSPHATE] showed an Inhibition index of 0.02671.

The compound `C#C[C@]1(OC(C)=O)CC[C@H]2[C@@H]3CCC4=CC(=NO)CC[C@@H]4[C@H]3CC[C@@]21CC` yielded an Inhibition index of -0.3327.

In turn, `CCC(=O)[C@@]1(C)[C@H](C)C[C@H]2[C@@H]3CCC4=CC(=O)C=C[C@]4(C)[C@H]3[C@@H](O)C[C@@]21C` [RIMEXOLONE] returned an Inhibition index of 0.1893.

In the case of `CCOCCn1c(N2CCCN(C)CC2)nc2ccccc21.O=C(O)/C=C/C(=O)O.O=C(O)/C=C/C(=O)O` [EMEDASTINE DIFUMARATE], the Inhibition index was 0.1648.

Take `CCN(CC)Cc1cc(Nc2ccnc3cc(Cl)ccc23)ccc1O.Cl.Cl.O.O` [AMODIAQUINE HYDROCHLORIDE]: the Inhibition index is given as 0.1282.

Regarding `COc1cccc(N(C)C(=S)Oc2ccc3c(c2)CCCC3)n1` [LIRANAFTATE], the Inhibition index was 0.6869.

Consider `CC/C(=C(\c1ccccc1)c1ccc(OCCN(C)C)cc1)c1ccccc1.O=C(O)CC(O)(CC(=O)O)C(=O)O` [TAMOXIFEN CITRATE], for which the Inhibition index is -0.1208.

With `CC(C)NCC(O)COc1ccc(CCOCC2CC2)cc1.Cl` (stereo not given) [BETAXOLOL HYDROCHLORIDE], the Inhibition index is on record as 0.6286.

As for `CC1(C)O[C@@H]2C[C@H]3[C@@H]4C[C@H](F)C5=CC(=O)C=C[C@]5(C)[C@H]4[C@@H](O)C[C@]3(C)[C@]2(C(=O)CO)O1` [FLUNISOLIDE], the Inhibition index is given as 0.0848.

`Nc1nc(/C(=C/CC(=O)O)C(=O)N[C@@H]2C(=O)N3C(C(=O)O)=CCS[C@H]23)cs1` [CEFTIBUTEN] registered an Inhibition index of 0.07268.

As to `CC1(C)S[C@@H]2[C@H](NC(=O)[C@H](NC(=O)N3CCNC3=O)c3ccccc3)C(=O)N2[C@H]1C(=O)[O-].[Na+]` [AZLOCILLIN SODIUM], the Inhibition index was determined as 0.01854.

For the compound `Cc1cc(O)c(C(=O)N[C@@H](C(=O)N[C@@H]2C(=O)N3C(C(=O)O)=C(CSc4nnnn4C)CS[C@H]23)c2ccc(O)cc2)cn1` [CEFPIRAMIDE], the Inhibition index worked out at 0.7171.

As for `CC[C@]12CCCN3CCc4c(n(c5ccccc45)[C@@](O)(C(=O)OC)C1)[C@@H]32` [VINCAMINE], the Inhibition index was 0.1041.

In the case of `CCOC(=O)C(C)(N)Cc1cc(I)c(Oc2cc(I)c(O)c(I)c2)c(I)c1.Cl` (stereo not given), the Inhibition index came out at 0.3664.

With `CC(=O)O.O=C(NCC1CCCCN1)c1cc(OCC(F)(F)F)ccc1OCC(F)(F)F` (stereo not drawn) [FLECAINIDE ACETATE], the Inhibition index amounted to 0.049.

With `C[C@H]1O[C@H](O[C@H]2[C@H](O)[C@@H](O)[C@@H](O[C@H]3[C@H](O)[C@@H](O)C(O)O[C@@H]3CO)O[C@@H]2CO)[C@H](O)[C@@H](O)[C@@H]1N[C@H]1C=C(CO)[C@@H](O)[C@H](O)[C@H]1O` (stereo not given in full) [ACARBOSE], the Inhibition index is recorded as 0.004156.

With `CNC1(C)C2CCC(C2)C1(C)C.Cl` (stereo not drawn) [MECAMYLAMINE HYDROCHLORIDE], the Inhibition index amounted to 0.674.

Consider `C[C@]12CC[C@@H]3c4ccc(O)cc4CC[C@H]3[C@@H]1CC[C@@H]2O` [ESTRADIOL], for which the Inhibition index was 0.3797.

Consider `C=C1CC[C@@]2(O)[C@H]3Cc4ccc(O)c5c4[C@@]2(CCN3CC2CC2)[C@H]1O5.Cl` [NALMEFENE HYDROCHLORIDE], for which the Inhibition index is 1.653.

Compound `CN[C@H](CC(C)C)C(=O)N[C@H]1C(=O)N[C@@H](CC(N)=O)C(=O)N[C@H]2C(=O)N[C@H]3C(=O)N[C@H](C(=O)N[C@H](C(=O)O)c4cc(O)cc(O)c4-c4cc3ccc4O)[C@H](O)c3ccc(c(Cl)c3)Oc3cc2cc(c3O[C@@H]2O[C@H](CO)[C@@H](O)[C@H](O)[C@H]2O[C@H]2C[C@](C)(N)[C@H](O)[C@H](C)O2)Oc2ccc(cc2Cl)[C@H]1O.Cl` came in with an Inhibition index of 0.05858.

Consider `CN1[C@@H]2CC[C@H]1C[C@@H](OC1c3ccccc3CCc3ccccc31)C2.O=C(O)CC(O)(CC(=O)O)C(=O)O` [DEPTROPINE CITRATE], for which the Inhibition index is reported as -0.3511.

Compound `O=C1O[C@H]([C@@H](O)CO)C(O)=C1O` [ASCORBIC ACID] had an Inhibition index of 0.2513.

`C[C@]12CC[C@@H]3c4ccc(O)cc4CC[C@H]3[C@@H]1CCC2=O` [ESTRONE]: the Inhibition index turned out to be 0.9303.

The compound `CC(C)(C)C(=O)OCOC(=O)[C@@H]1N2C(=O)[C@@H](NC(=O)[C@H](N)c3ccccc3)[C@H]2SC1(C)C` [PIVAMPICILLIN] came in with an Inhibition index of 0.3125.

`Cl.O=C(OCC(O)CO)c1ccccc1Nc1ccnc2cc(Cl)ccc12` (stereo not given) registered an Inhibition index of 0.07624.

For the compound `N[C@H]1CONC1=O` [LEVCYCLOSERINE], the Inhibition index came out at 1.42.

Regarding `CCCCC(=O)O[C@H]1CC[C@H]2[C@@H]3CCc4cc(O)ccc4[C@H]3CC[C@]12C` [ESTRADIOL VALERATE], the Inhibition index is -0.4279.

As to `Cc1nccn1CC1CCc2c(c3ccccc3n2C)C1=O.Cl` (stereo not given), the Inhibition index stood at 1.665.

In turn, `Cc1cc(C(C)(C)C)c(O)c(C)c1CC1=NCCN1.Cl` [OXYMETAZOLINE HYDROCHLORIDE] yielded an Inhibition index of 0.08485.

In turn, `O=C(O)Cc1ccccc1Oc1ccc(Cl)cc1Cl` [FENCLOFENAC] gave an Inhibition index of 0.3257.

`CC(=O)[C@H]1CC[C@H]2[C@@H]3C=CC4=CC(=O)CC[C@@]4(C)[C@@H]3CC[C@]12C` [DYDROGESTERONE] registered an Inhibition index of 0.5447.

As to `CCOc1ccc2nc(S(N)(=O)=O)sc2c1` [ETHOXZOLAMIDE], the Inhibition index came to 2.099.

Regarding `CCC(=O)O[C@]1(C(=O)CCl)[C@@H](C)C[C@H]2[C@@H]3CCC4=CC(=O)C=C[C@]4(C)[C@@]3(F)[C@@H](O)C[C@@]21C` [CLOBETASOL PROPIONATE], the Inhibition index came to 0.2335.
